# Test results reported in PubChem BioAssay (NCI).
# Compounds without any hit were thinned out: in the full panel of roughly 83,000, 20% have a hit.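 Percent growth is the endpoint: 0 to 100 indicates growth inhibition (40 means 60% inhibition), 0 means no net growth, and negative values indicate cell death.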 Values without a mark were called inactive. The source made the active and inactive calls. The calls were made as follows: active = growth percent below 10; inactive = the rest.
# Test system: MDA-MB-468 breast
# Test: NCI-60 one-dose screen, 48 h (100 = growth as untreated, 0 = no growth, -100 = all killed)
# Conditions: 10 µM unless noted
row,Structure (SMILES),growth
1,Cc1nnc(/N=C2\NC(=O)/C(=C/C=C/c3ccccc3)S2)s1,53%
2,O=S(=O)(NCCNc1nccc(-c2c(-c3ccc(O)cc3)nc3sccn23)n1)c1cccc2ccccc12,94.6%
3,COc1ccc(-c2nsc3c2NC(=O)CC3c2ccc(F)cc2)cc1 (centres undefined),1.54% (active)
4,Cc1ccc(/C=C/C(=O)c2ccc(N)cc2)c(C)c1,88.7%
5,CC1=C[C@H]2c3c(c(O)c(O)c4oc(-c5ccccc5)cc(=O)c34)[C@H](c3cc(O)c(O)c4oc(-c5ccccc5)cc(=O)c34)[C@H]2C(C)(C)C1,14.2%
6,OC(Cc1cc(CC(O)(C(F)(F)F)C(F)(F)F)nc(CC(O)(C(F)(F)F)C(F)(F)F)c1)(C(F)(F)F)C(F)(F)F,-37% (active)
7,CCCCCN1C=C/C(=C\C(=O)n2ccc3ccccc32)c2ccccc21,73%
8,CC(C)c1ccc(C(=O)Nc2nc3ccc(O)cc3s2)cc1,2.85% (active)
9,O=C(N/N=C/c1ccccc1Cl)C(=O)Nc1cccc(C(F)(F)F)c1,89.1%
10,CC(O)CCNC(c1ccccc1)C(O)c1ccccc1 (centres undefined),116%
11,O=S(=O)(CCN1CCOCC1)Nc1cncc(-c2ccc3ncnc(Nc4ccc(F)c(Cl)c4)c3c2)c1,-23.1% (active)
12,CSc1nnc(-c2cc3c([nH]c4ccccc43)c(-c3cccc(O)c3)n2)n1-c1ccc(C)cc1,20.4%
13,COc1ccc(S(=O)(=O)NCCCNc2nccc(-c3[nH]c(-c4ccccc4)nc3-c3ccc(Cl)c(O)c3)n2)cc1,78.3%
14,O=C(Nc1ccc(Cl)cc1F)c1cc(Cl)ccc1O,-20.2% (active)
15,S=C=Nc1ccc2ccccc2c1,97.3%
16,Cl.Fc1c[c-]c(-c2ccccn2)c(F)c1.[Pt].c1ccc([PH+](CC[PH+](c2ccccc2)c2ccccc2)c2ccccc2)cc1,-79.2% (active)
17,O=C(CSc1nc2ccc([N+](=O)[O-])cc2[nH]1)Nc1cccc([N+](=O)[O-])c1,-1.47% (active)
18,O=C(c1ccc(O)cc1)c1ccc(O)cc1,110%
19,CCOC(=O)c1nn(C2CCCCO2)c2ccc(NC(=O)Cn3nnc4ccccc43)cc12 (centres undefined),105%
20,COc1ccc(C2N(c3cc(OC)c(OC)c(OC)c3)C(=O)C2(F)F)cc1F (centres undefined),44.5%
21,COc1ccc(Cn2cc(C(=O)N=Nc3c(O)[nH]c4c(Cl)cccc34)nn2)cc1,98.6%
22,C#CCC(C(=O)OCC)C(=O)OCC,108%
23,Cc1cc2[nH]c(=O)c3c4ncccc4cn3c2cc1C,23.2%
24,Cn1ncc(Cl)c1-c1cc(C(=O)N[C@H](CN)Cc2cccc(F)c2)sc1Cl,-62.5% (active)
